Screens: PubChem BioAssay, National Center for Advancing Translational Sciences (NCATS)
HT1080NT lethal: kills 2HG-producing HT-1080-NT fibrosarcoma cells. Potency, µM (titrated, usually from 46.1 µM), most hits filed as cytotoxic. HT-1080-NT fibrosarcoma viability, CellTiter-Glo ATP luminescence, 48 h. 360,000 tested, 1.6% active;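 note: NT is the 2HG producing partner of a matched IDH1 knockdown line; nearly all actives have a fitted effect of over 55% in size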
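Viability by CellTiter-Glo luminescence after 48 h compound exposure at 37C of HT-1080-NT cells (750/well, RPMI, 5% FBS). % activity scaled between DMSO wells and medium-only wells, then curve-fitted and categorized by curve class.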
TGFb SMAD3 inh: inhibitors of TGF-b signaling | HepG2 CAGA-GFP TGF-b/SMAD3 reporter, GFP fluorescence, 18 h; TGF-beta stimulated, 500 pg/mL final | Potency, µM (doses to about 46.1 µM), usual class: inhibitors | 410,000 tested, 1.2% active | AID 588855; note: nearly all actives have a fitted effect of over 65% in size
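HEPG2 CAGA-GFP cells (1000/well, DMEM with 1% FBS) were pre-incubated 2 h at 37 degrees C, given compound by pin tool, then stimulated with TGF-beta at 500 pg/mL final for 18 h before per-cell GFP fluorescence imaging.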
KB-V1 cytotox: kills drug-selected multidrug resistant KB-V1 cells | KB-V1 MDR cells viability, CellTiter-Glo, 72 h | 400,000 tested, 3.4% active | Potency, µM (top dose mostly 46.1 µM), hits mostly cytotoxic; note: nearly all actives have a fitted effect of over 60% in size
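KB-V1 cells (P-gp-expressing MDR subline of KB-3-1) in phenol-red-free DMEM with 10% FBS were exposed to library compounds over a concentration series for 72 h at 37 degrees C. Viability read by CellTiter-Glo luminescence; concentration-effect curves fitted after normalization.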
HT1080 IDH1KD tx: kills HT-1080 cells with IDH1 knockdown. HT-1080 IDH1 knockdown viability, ATP luminescence, 48 h. Potency, µM (highest dose often 46.1 µM), most hits filed as cytotoxic. 360,000 tested, 2% active
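Luminescent ATP read-out (CellTiter-Glo, 10 min at room temperature) after 48 h compound exposure at 37 °C gave viability of IDH1-knockdown HT-1080 cells. Activity was normalised to DMSO and cell-free wells, then fitted as concentration-response curves.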
HepG2 tox: HepG2 cytotoxicity, counter-screen for TGF-b inhibitors; HepG2 CAGA-GFP viability, ATP luminescence, 18 h; Potency, µM (series often up to 46.1 µM), most hits filed as cytotoxic; 410,000 tested, 0.76% active
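CellTiter-Glo luminescence gave cytotoxicity after 18 hours at 37 degrees C. The cells were HepG2 CAGA-GFP in 1% FBS DMEM, stimulated with 500 pg/mL TGF-beta after compound addition. %Activity was normalised to no-cell wells (complete cell-killing) and DMSO (no toxicity), and curves were fitted and classified.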
KB-3-1 cytotox: KB-3-1 parental cell cytotoxicity. 400,000 tested, 1.4% active. KB-3-1 viability, CellTiter-Glo ATP luminescence, 72 h. AID 1347075. Potency, µM (doses to about 46.1 µM), usual class: cytotoxic; note: nearly all actives have a fitted effect of over 60% in size
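Using CellTiter-Glo luminescence, growth of non-resistant KB-3-1 adenocarcinoma cells is assessed 72 h after pin-tool compound addition at 37 °C. Normalized responses across the concentration series yield fitted curves.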
Hits are given with their value; i = inactive; ? = inconclusive; nt = not tested or not shown. This is a sample that favours compounds with a hit; in the whole collection about 6.6% have one here. Calls come from the whole dose curve; as a rule, active = well fitted curve in the direction sought with a large enough effect; inconclusive = small, poorly fitted or top-dose-only effect, or another doubt; inactive = no such curve, though single readings can be large; an effect the other way counts as inactive or inconclusive.

SMILES	HT1080NT lethal	TGFb SMAD3 inh	KB-V1 cytotox	HT1080 IDH1KD tx	HepG2 tox	KB-3-1 cytotox
CN(C(=O)c1cccc(NC(=O)Cc2ccc(NC(=O)C3CCN(C(=O)c4ccccc4)CC3)cc2)c1)C1CCCC1	i	i	i	i	i	i
O=C(NCC(c1ccccc1)N1CCCC1)C1CCN(C(=O)Nc2ccccc2)CC1 (centres undefined)	i	i	i	i	i	i
O=C(NC12CC3CC(CC(C3)C1)C2)c1ccc(N2CCNCC2)c([N+](=O)[O-])c1	i	i	23.1µM	?	i	18.4µM
Cc1csc2nc(-c3cccc(NC(=O)c4cccc(F)c4)c3)cn12	nt	?	?	nt	i	i
COc1cc2c(cc1OC)C(c1c(Cl)cccc1Cl)=NCC2	i	?	?	?	i	20.6µM
Cc1cccc(N2CCN(C(=O)CN3C(=O)COc4ccc(S(=O)(=O)N5CCCCCC5)cc43)CC2)c1C	nt	?	i	nt	i	i
CCOc1ccccc1CNC(=O)CCNC(=O)Cn1ccc2ccccc2c1=O	i	i	i	i	i	i
NC(=O)/C=C\C(=O)Nc1cccc(C(F)(F)F)c1	?	?	i	10µM	i	i
COc1ccccc1-c1cc(C(=O)N/N=C/c2ccc(C)o2)c2ccccc2n1	i	i	i	?	i	i
CCc1ccccc1NC(=O)c1sc2nc(C)cc(COC)c2c1N	nt	i	nt	nt	i	nt
O=C1/C(=N\S(=O)(=O)c2cccs2)C([n+]2ccc(CCCc3ccccc3)cc2)=C([O-])c2ccccc21	i	16µM	?	?	i	i
CN(C(=O)c1cccc(NC(=O)Cc2ccc(NC(=O)C3CCCN(S(=O)(=O)c4cccc([N+](=O)[O-])c4)C3)cc2)c1)C1CCCCC1 (centres undefined)	i	?	i	i	i	i
Cc1ccc(CN(C)C(=O)CSc2nnc3n2CCCCC3)c(C)c1	i	i	15µM	i	i	i
Nn1c(SCc2ccc([N+](=O)[O-])cc2)nc2ccccc2c1=O	i	i	i	i	i	i
CCc1ccc2occ(CC(=O)Nc3ccc(OC)c(Cl)c3)c2c1	nt	?	nt	nt	i	nt
CCOc1ccc(OCCC(=O)Nc2ccc(N3CCOCC3)cc2N2CCOCC2)cc1	i	i	i	i	i	i
Cc1ccccc1CN(c1ccc(C(=O)N2CCc3ccccc3C2)cc1)S(C)(=O)=O	i	i	10µM	i	i	10µM
O=C(N/N=C/c1ccc([N+](=O)[O-])o1)c1ccc(NS(=O)(=O)c2cccs2)cc1	?	?	?	23µM	i	?
CCOC(=O)C1=C(C)NC2=C(C(=O)OC2)C1c1ccccc1 (centres undefined)	?	i	i	21µM	i	?
O=C1NC[C@H](CCCCN2C[C@H](Cc3ccc(O)cc3)N(Cc3ccccc3)C(=O)C2=O)N(CC2CCCCC2)C1=O	i	nt	i	i	nt	i
COc1cc(C2c3cc4c(cc3OC(N3CCCC3)C2C)OCO4)cc(OC)c1O (centres undefined)	?	i	?	?	i	?
COC(=O)CSC1=C(C#N)C(c2ccc(C)o2)CC(=O)N1 (centres undefined)	?	i	?	7.3µM	i	18µM
Fc1ccc(CNc2ncccn2)cc1	i	i	i	i	i	i
CCCn1cc(S(=O)(=O)c2cccc(Cl)c2)c(=O)c2cc(F)c(N3CCCC3)cc21	nt	?	nt	nt	i	nt
CC(=O)Sc1nc(-c2ccccc2)[nH]c1S(=O)(=O)c1ccc(C)cc1	i	i	i	i	i	i
SMILES	HT1080NT lethal	TGFb SMAD3 inh	KB-V1 cytotox	HT1080 IDH1KD tx	HepG2 tox	KB-3-1 cytotox
CC1C(c2ccccc2)N(C)C(c2ccccc2)C(C)C1(O)C#Cc1ccccc1 (centres undefined)	i	11µM	?	?	i	?
COc1ccc(C(=O)NCC(=O)OCC(=O)c2ccc3ccccc3c2)cc1	nt	i	i	nt	i	i
CCc1ccc2[nH]c3nc(C)cc(C)c3c(=O)c2c1	i	i	6.51µM	?	i	i
O=C(CCOc1ccccc1)N1CCN(c2ccc(O)cc2)CC1	1.46µM	i	i	4.61µM	i	?
CC(C)CNC(C(=O)Nc1ccc([N+](=O)[O-])cc1Br)c1ccccc1 (centres undefined)	i	i	i	i	i	i
CC(C)OCCCn1c(SCC(=O)Nc2ccccc2C(F)(F)F)nc2nccnc2c1=O	i	i	i	i	2.51µM	i
COc1cccc(C2=NOC(C(=O)Nc3cccnc3)C2)c1 (centres undefined)	i	i	16.4µM	i	i	i
CCn1c(COc2ccc(=O)n(-c3ccccc3)n2)nnc1SCc1cccc(OC)c1	i	i	16µM	i	i	i
COc1ccccc1C1NC(=O)NC(C)=C1C(=O)OCC1CCCCC1 (centres undefined)	i	i	i	i	i	i
COC(=O)c1cccc(Cn2nc(C)c([N+](=O)[O-])c2C)c1	i	i	?	i	i	i
CC(=O)c1cccc(NC(=O)Nc2cnn(Cc3ccc(Cl)cc3Cl)c2)c1	?	?	18µM	14µM	i	?
COc1ccc2c(c1)c(=O)c(C(=O)c1ccccc1)cn2Cc1ccc(C)cc1	?	i	18µM	?	i	?
CCCCC(=O)Nc1nn(CC(C)C)c2nc3ccccc3cc12	i	i	16.4µM	i	i	i
CCO[C@H]1OC(C(=O)NCc2nc3ccccc3[nH]2)=C[C@@H](c2ccccc2)[C@@H]1CCCO	i	i	i	i	i	i
CC1CN(C(=O)/C=C/c2ccc([N+](=O)[O-])s2)CC(C)O1 (centres undefined)	?	?	8.2µM	?	10µM	?
CCCn1nc(NC(=O)CC(C)C)c2cc3ccccc3nc21	i	i	5.17µM	i	i	i
CCNC(=S)NNC(=O)c1csc2ccccc12	i	i	?	?	i	?
Nc1cccc2c1C(=O)N(CC(=O)NC13CC4CC(CC(C4)C1)C3)C2=O	i	i	i	i	i	i
CCC(=O)N1CCC1(C)C(=O)Nc1ccc2c(c1)OCO2 (centres undefined)	i	14µM	?	i	i	i
COc1ccc(-c2cnc(N)nc2-c2ccc(OC)cc2O)cc1	i	i	i	i	i	i
COc1ccccc1NC(=O)CN1CCCCCC1	i	i	i	i	i	i
COc1ccccc1NC(=O)CSc1cn(CC(=O)N2CCCC2)c2ccccc12	nt	i	i	nt	i	i
CCc1ccccc1OCCSc1nnc(-c2cc(OC)c(OC)c(OC)c2)o1	nt	?	i	nt	i	i
O=C(CCl)N(c1ccc(Cl)cc1)c1c[nH]c2ccccc12	7.3µM	16µM	18µM	4.6µM	18µM	?
Cc1ccc(NC(=O)C2=C(c3ccccc3)S(=O)(=O)CCS2(=O)=O)cc1	10µM	3.5µM	?	7.3µM	7.1µM	?
